According to PubChem BioAssay (EPA / NIEHS):
The source made the active and inactive calls. Rule for the calls: active = hit-call score of the fitted dose curve at least 0.9, where 1 is the maximum; inactive = score below 0.9.

Key:
[1] = biological target: Transcription factor E2F1 (Homo sapiens) (UniProt Q01094); assay: ATG_E2F_CIS: Attagene CIS-FACTORIAL HepG2 Assay for human E2F Transcription Factor 1 (AID 2282935); conditions: HepG2 Attagene cis-reporter, E2F reporter RNA transcripts; actives raise or lower the signal
Sequence of Transcription factor E2F1 (Homo sapiens) (Q01094 whole entry, looked up): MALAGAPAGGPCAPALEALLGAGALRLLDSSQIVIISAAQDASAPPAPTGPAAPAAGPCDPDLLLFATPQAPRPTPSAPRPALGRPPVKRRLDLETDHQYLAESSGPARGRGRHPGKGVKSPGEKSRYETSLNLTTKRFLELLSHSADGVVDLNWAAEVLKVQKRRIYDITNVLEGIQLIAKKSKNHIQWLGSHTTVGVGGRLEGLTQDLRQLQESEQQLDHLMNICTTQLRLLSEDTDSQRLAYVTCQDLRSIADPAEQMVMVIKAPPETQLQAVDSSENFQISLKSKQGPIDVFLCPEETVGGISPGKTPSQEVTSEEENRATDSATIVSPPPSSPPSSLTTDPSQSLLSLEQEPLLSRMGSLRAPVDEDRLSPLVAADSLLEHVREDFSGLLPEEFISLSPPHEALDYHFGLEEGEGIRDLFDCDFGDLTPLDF
In short: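 Liver-derived HepG2 cells expressing transfected promoter-driven reporter units received test chemical for 24 hours. Signal gains or losses were fitted bidirectionally against DMSO.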

[2] = ATG_E_Box_CIS: Attagene CIS-FACTORIAL HepG2 Assay for human Enhancer Box (E-box) (AID 2282936); conditions: HepG2 E-box cis-reporter transcription, actives raise or lower the signal
In short: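 In this cell-based setup, HepG2 cells bearing transfected promoter-driven reporter units were exposed to chemicals for 24 h; reporter transcripts were amplified, 6-FAM-labelled, cut with HpaI and sized by capillary electrophoresis.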

[3] = ATG_M_61_CIS: Attagene CIS-FACTORIAL HepG2 Assay for M61 Transcription Factor (Internal Marker) (AID 2282937); conditions: HepG2 Attagene CIS-FACTORIAL M61 internal marker reporter; actives raise or lower the signal
In short: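 HepG2 cells transiently transfected with multiplexed cis-promoter reporter units reporting endogenous transcription factor activity, measured 24 h after dosing. Reporter mRNA quantified by RT-PCR and capillary electrophoresis; bidirectional fit against DMSO baseline.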

[4] = ATG_EGR_CIS: Attagene CIS-FACTORIAL HepG2 Assay for human Early Growth Response 1 (EGR1) (AID 2282938); conditions: HepG2 Attagene CIS-FACTORIAL EGR reporter mRNA; actives raise or lower the signal
In short: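 HepG2 cells transiently transfected with cis-element-driven multiplexed reporter units, dosed for 24 h. EGR1-element reporter mRNA quantified by RT-PCR, 6-FAM labelling, HpaI digestion and capillary electrophoresis; bidirectional fit versus DMSO.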

[5] = ATG_M_19_CIS: Attagene CIS-FACTORIAL HepG2 Assay for M19 Transcription Factor (Internal Marker) (AID 2282939); conditions: HepG2 Attagene CIS-FACTORIAL M19 internal marker reporter; actives raise or lower the signal
In short: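 Chemical-treated HepG2 (24 h) with MRTU constructs; reporter transcripts detected by fluorescent RT-PCR fragment analysis on capillary electrophoresis. Internal background marker, DMSO as baseline.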

[6] = ATG_ERE_CIS: Attagene CIS-FACTORIAL HepG2 Assay for Estrogen Response Element (ERE) (AID 2282940); conditions: HepG2 ERE cis-reporter, Attagene RNA transcript; actives raise or lower the signal
In short: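 Human liver cells (HepG2) bearing transiently transfected, promoter-regulated reporter units were exposed 24 h. Reporter mRNA induction was detected by capillary electrophoresis of labelled RT-PCR products and fitted bidirectionally to DMSO.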

[7] = ATG_Ets_CIS: Attagene CIS-FACTORIAL HepG2 Assay for human Erythroblast Transformation Specific (ETS) (AID 2282941); conditions: HepG2 ETS cis-reporter transcription, actives raise or lower the signal
In short: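 Cis-regulated reporter mRNA induction in HepG2 (transient transfection), 24 h exposure, RT-PCR plus capillary electrophoresis detection; DMSO serves as negative control and baseline.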

[8] = ATG_FoxO_CIS: Attagene CIS-FACTORIAL HepG2 Assay for human Forkhead box O (FoxO) (AID 2282943); conditions: HepG2 Attagene cis-reporter, FoxO element, mRNA; actives raise or lower the signal
In short: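 Transfected HepG2 reporter cells exposed to test chemical for 24 h; reporter RNA measured by reverse transcription, PCR and fluorescent capillary electrophoresis; curves fitted for increases and decreases against DMSO.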

[9] = ATG_GATA_CIS: Attagene CIS-FACTORIAL HepG2 Assay for human GATA Binding Protein (AID 2282944); conditions: HepG2 GATA cis-element reporter, Attagene multiplex mRNA; actives raise or lower the signal
In short: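 Transfected cis-reporter HepG2 cells were treated with chemicals for 24 hours. Total RNA was then converted to cDNA, amplified with reporter-specific primers and analysed by fluorescent capillary electrophoresis, using DMSO-treated wells as baseline.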

[10] = ATG_GLI_CIS: Attagene CIS-FACTORIAL HepG2 Assay for human Zinc Finger Protein GLI1 (AID 2282945); conditions: HepG2, Attagene cis-factorial reporter mRNA, GLI element; actives raise or lower the signal
In short: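 Transiently transfected HepG2 cells report endogenous transcription factor activity via cis-element-driven reporter units. After 24 h compound exposure, reporter mRNA was measured by RT-PCR with capillary electrophoresis; bidirectional fitting against DMSO baseline.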

[11] = ATG_GRE_CIS: Attagene CIS-FACTORIAL HepG2 Assay for human Glucocorticoid Response Elements (GRE) (AID 2282947); conditions: HepG2 GRE cis-reporter, Attagene multiplex mRNA; actives raise or lower the signal
In short: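 Fluorescence intensity of reporter-specific cDNA fragments, separated by capillary electrophoresis, provides the signal. Constructs carry cis-regulating promoters in transiently transfected HepG2 liver cells; 24 h incubation; fitting is bidirectional against DMSO.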

[12] = ATG_ISRE_CIS: Attagene CIS-FACTORIAL HepG2 Assay for human Interferon Regulatory Factor 1 (IRF1) binding to an Interferon-Stimulated Response Element (ISRE) (AID 2282948); conditions: HepG2 ISRE cis-reporter (Attagene), mRNA transcription readout; actives raise or lower the signal
In short: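 Multiplexed mRNA reporter readout in human liver HepG2 cells: cis-element-driven reporters transfected, compound added for 24 h, transcripts amplified, fluorescently labelled and sized by capillary electrophoresis; curve fitting bidirectional against DMSO.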

[13] = ATG_M_32_CIS: Attagene CIS-FACTORIAL HepG2 Assay for M32 Transcription Factor (Internal Marker) (AID 2282949); conditions: HepG2 Attagene cis-factorial M32 reporter, mRNA; actives raise or lower the signal;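 note: background control marker of the multiplexed CIS panel rather than a real target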
In short: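 HepG2 transfectants (cis-regulated reporter transcription units) dosed 24 h. Reporter mRNA by RT-PCR plus CE, analysed as gain or loss relative to DMSO.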

[14] = ATG_M_06_CIS: Attagene CIS-FACTORIAL HepG2 Assay for M06 Transcription Factor (Internal Marker) (AID 2282950); conditions: HepG2 Attagene CIS-FACTORIAL M06 internal marker reporter; actives raise or lower the signal
In short: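 Cells (HepG2, transiently carrying cis-driven reporter units) receive chemical for 24 h before RNA isolation. Reporter cDNA is PCR-amplified, FAM-labelled by primer extension, HpaI-digested and sized on a capillary analyser.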

[15] = biological target: Hypoxia-inducible factor 1-alpha (Homo sapiens) (UniProt Q16665); assay: ATG_HIF1a_CIS: Attagene CIS-FACTORIAL HepG2 Assay for human Hypoxia Inducible Factor 1 (HIF1A) (AID 2282951); conditions: HepG2 Attagene cis-factorial HIF1a reporter transcription; actives raise or lower the signal
Sequence of Hypoxia-inducible factor 1-alpha (Homo sapiens) (Q16665 whole entry, looked up): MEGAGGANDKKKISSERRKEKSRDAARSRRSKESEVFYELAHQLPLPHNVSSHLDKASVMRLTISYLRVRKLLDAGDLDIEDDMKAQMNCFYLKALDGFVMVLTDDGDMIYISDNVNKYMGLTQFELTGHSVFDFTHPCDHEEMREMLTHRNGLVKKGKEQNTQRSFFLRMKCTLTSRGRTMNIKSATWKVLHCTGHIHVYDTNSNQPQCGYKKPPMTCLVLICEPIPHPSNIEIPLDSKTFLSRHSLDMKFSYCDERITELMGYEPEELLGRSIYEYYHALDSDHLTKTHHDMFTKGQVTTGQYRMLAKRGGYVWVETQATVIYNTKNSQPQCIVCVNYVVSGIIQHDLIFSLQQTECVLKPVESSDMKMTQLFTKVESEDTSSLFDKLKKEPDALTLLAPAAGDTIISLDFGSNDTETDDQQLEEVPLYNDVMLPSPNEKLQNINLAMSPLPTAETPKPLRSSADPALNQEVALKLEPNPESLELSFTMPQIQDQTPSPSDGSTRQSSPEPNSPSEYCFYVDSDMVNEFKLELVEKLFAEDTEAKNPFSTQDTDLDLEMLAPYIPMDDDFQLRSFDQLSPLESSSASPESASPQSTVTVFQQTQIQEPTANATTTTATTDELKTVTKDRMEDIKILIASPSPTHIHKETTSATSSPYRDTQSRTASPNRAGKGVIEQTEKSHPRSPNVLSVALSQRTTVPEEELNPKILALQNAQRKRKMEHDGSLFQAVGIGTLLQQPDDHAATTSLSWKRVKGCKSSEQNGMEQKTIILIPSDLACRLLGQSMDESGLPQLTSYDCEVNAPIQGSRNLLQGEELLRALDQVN
In short: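 HepG2 cells transiently transfected with multiple cis-regulated reporter transcription units measure endogenous transcription factor activity. After 24 h exposure, reporter mRNA is quantified by RT-PCR with 6-FAM labelling, HpaI digestion and capillary electrophoresis. Bidirectional fitting against DMSO.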

[16] = biological target: Hepatocyte nuclear factor 6 (Homo sapiens) (UniProt Q9UBC0); assay: ATG_HNF6_CIS: Attagene CIS-FACTORIAL HepG2 Assay for human Hepatocyte Nuclear Factor 6 (HNF6) (AID 2282952); conditions: HepG2 Attagene cis-factorial HNF6 reporter transcription; actives raise or lower the signal
Sequence of Hepatocyte nuclear factor 6 (Homo sapiens) (Q9UBC0 whole entry, looked up): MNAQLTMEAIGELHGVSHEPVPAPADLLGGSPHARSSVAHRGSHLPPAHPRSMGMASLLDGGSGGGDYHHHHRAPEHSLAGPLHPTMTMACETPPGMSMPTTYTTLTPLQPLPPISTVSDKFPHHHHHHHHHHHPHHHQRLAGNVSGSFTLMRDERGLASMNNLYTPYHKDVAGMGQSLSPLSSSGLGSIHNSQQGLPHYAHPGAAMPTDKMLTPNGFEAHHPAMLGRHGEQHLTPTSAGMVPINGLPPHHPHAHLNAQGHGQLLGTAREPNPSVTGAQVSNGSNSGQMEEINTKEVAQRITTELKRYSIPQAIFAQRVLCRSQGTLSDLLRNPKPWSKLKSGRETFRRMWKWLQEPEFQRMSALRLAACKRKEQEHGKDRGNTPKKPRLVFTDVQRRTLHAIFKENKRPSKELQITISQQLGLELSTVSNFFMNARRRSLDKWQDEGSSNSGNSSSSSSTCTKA
In short: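 Endogenous transcription factor activity in human HepG2 liver cells was captured through cis-regulated reporter constructs. After 24 h treatment, reporter mRNA was measured by RT-PCR with capillary electrophoresis, and activity was fitted in both directions relative to DMSO.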

[17] = biological target: Heat shock factor protein 1 (Homo sapiens) (UniProt Q00613); assay: ATG_HSE_CIS: Attagene CIS-FACTORIAL HepG2 Assay for human Heat Shock Transcription Factor 1 (HSE) (AID 2282953); conditions: HepG2 HSE cis-reporter, Attagene RNA transcription; actives raise or lower the signal
Sequence of Heat shock factor protein 1 (Homo sapiens) (Q00613 whole entry, looked up): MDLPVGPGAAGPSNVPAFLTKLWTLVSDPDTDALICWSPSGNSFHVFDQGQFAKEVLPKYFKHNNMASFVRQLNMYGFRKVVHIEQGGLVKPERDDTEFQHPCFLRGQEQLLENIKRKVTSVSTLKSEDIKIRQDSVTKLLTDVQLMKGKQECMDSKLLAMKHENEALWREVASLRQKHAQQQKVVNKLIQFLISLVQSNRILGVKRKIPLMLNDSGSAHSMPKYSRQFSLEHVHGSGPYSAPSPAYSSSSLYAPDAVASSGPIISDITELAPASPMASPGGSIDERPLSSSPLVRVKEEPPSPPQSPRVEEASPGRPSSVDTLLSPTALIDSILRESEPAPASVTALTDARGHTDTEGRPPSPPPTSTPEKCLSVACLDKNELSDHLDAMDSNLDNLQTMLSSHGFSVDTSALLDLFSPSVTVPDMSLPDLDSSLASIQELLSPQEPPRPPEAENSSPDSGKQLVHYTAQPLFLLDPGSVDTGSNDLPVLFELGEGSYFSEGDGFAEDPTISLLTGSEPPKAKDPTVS
In short: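 Liver-derived HepG2 cells carry transiently introduced multiple reporter units governed by cis promoters. Reporter RNA measured 24 h post-dose through reverse transcription, PCR amplification, fluorescent labelling and capillary electrophoresis, normalised to DMSO.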

[18] = ATG_MRE_CIS: Attagene CIS-FACTORIAL HepG2 Assay for human Metal Responsive Element (MRE) (AID 2282954); conditions: HepG2 MRE cis-reporter transcription, Attagene multiplex; actives raise or lower the signal
In short: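 Measured here is mRNA induction from an MRE cis-element reporter in HepG2 after 24 h, quantified by fluorescence of labelled RT-PCR products on capillary electrophoresis; gain- and loss-of-signal fits use DMSO as baseline.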

[19] = biological target: Hepatocyte nuclear factor 3-beta (Homo sapiens) (UniProt Q9Y261); assay: ATG_FoxA2_CIS: Attagene CIS-FACTORIAL HepG2 Assay for human Forkhead box A2 (FOXA2) (AID 2282942); conditions: HepG2 cis-reporter transcription factor activity, 24 h; actives raise or lower the signal
Sequence of Hepatocyte nuclear factor 3-beta (Homo sapiens) (Q9Y261 whole entry, looked up): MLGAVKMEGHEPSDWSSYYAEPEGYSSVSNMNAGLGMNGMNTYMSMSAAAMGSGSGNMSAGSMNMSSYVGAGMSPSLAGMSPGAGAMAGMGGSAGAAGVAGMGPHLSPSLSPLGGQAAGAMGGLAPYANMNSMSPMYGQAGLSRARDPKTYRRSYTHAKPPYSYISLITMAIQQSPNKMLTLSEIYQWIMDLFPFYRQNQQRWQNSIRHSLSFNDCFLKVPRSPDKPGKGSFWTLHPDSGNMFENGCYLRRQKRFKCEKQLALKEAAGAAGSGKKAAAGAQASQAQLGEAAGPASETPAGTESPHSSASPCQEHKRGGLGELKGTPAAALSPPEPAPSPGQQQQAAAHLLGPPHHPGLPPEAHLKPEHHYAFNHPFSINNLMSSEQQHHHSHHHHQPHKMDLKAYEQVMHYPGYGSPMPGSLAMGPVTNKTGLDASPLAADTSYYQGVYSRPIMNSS
In short: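 HepG2 transiently transfected with a multiplexed cis-promoter reporter library read endogenous FOXA2 activity. After 24 h compound exposure, reporter mRNA was quantified by RT-PCR, HpaI digestion and capillary electrophoresis. Bidirectional fit against DMSO.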

[20] = biological target: Bile acid receptor (Homo sapiens) (UniProt Q96RI1); assay: ATG_IR1_CIS: Attagene CIS-FACTORIAL HepG2 Assay for human Nuclear Receptor Subfamily 1 Group H Member 4 (NR1H4), IR1 submotif (AID 2282946); conditions: IR1 reporter transcription, actives raise or lower the signal
Sequence of Bile acid receptor (Homo sapiens) (Q96RI1 whole entry, looked up): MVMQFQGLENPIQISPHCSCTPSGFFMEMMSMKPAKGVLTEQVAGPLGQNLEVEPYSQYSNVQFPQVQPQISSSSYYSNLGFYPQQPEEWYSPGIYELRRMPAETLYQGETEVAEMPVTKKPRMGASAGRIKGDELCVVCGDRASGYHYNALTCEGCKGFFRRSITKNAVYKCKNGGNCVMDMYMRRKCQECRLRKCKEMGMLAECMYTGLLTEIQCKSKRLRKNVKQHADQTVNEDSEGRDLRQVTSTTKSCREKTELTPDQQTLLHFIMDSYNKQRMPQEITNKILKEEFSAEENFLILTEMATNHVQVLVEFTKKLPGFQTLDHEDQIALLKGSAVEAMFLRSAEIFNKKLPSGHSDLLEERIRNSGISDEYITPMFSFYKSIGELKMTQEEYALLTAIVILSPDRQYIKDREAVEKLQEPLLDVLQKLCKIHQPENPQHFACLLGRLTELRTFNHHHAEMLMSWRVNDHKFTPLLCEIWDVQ
In short: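 Fluorescence of capillary-separated, HpaI-digested RT-PCR reporter products gave IR1-element mRNA induction in HepG2 cells 24 h after dosing. Endogenous transcription factors drove the cis-regulated reporters; activity was fitted bidirectionally against DMSO.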

Measured: AC50

CCCCCCCCCCCCCC(=O)OCC
not listed: [18] | [19] | [20]
inactive: all other assays above

C/C=C(\C)C(=O)OC/C=C(\C)CCC=C(C)C
active: [6] 39 µM
not listed: [17] | [19] | [20]
inactive: all other assays above

CC(=O)CC(=O)N(C)C
not listed: [9] | [13] | [14] | [17] | [20]
inactive: all other assays above

CC1(C)[C@H](C=C(Cl)Cl)[C@H]1C(=O)OCc1cccc(Oc2ccccc2)c1
not listed: [9] | [16] | [17] | [20]
inactive: all other assays above

CC(=O)OC/C=C(C)/C=C/C=C(C)/C=C/C1=C(C)CCCC1(C)C
active: [4] 122 µM | [10] 159 µM | [12] 72.8 µM | [17] 155 µM | [18] 100 µM
not listed: [9] | [11] | [15] | [20]
inactive: all other assays above

C=C(C)C(=O)OCCC[Si](OC)(OC)OC
not listed: [9] | [13] | [14] | [16] | [20]
inactive: all other assays above

CCCCCC1C(=O)CCC1CC(=O)OC (configuration not stated)
not listed: [9] | [11] | [13] | [17] | [20]
inactive: all other assays above

CCCCOCCOC(=O)c1ccccc1C(=O)OCCOCCCC
active: [18] 23.4 µM
not listed: [11] | [16] | [19]
inactive: all other assays above

N=C1N=C(N)c2ccccc21
active: [6] 18.1 µM | [12] 74.1 µM | [18] 74.5 µM
not listed: [9] | [20]
inactive: all other assays above

CCc1cccc(O)c1
not listed: [11] | [17] | [19] | [20]
inactive: all other assays above

CCC(=O)OC(C)(C)C1CC=C(C)CC1 (configuration not stated)
active: [6] 100 µM
not listed: [9] | [11] | [13] | [18] | [19] | [20]
inactive: all other assays above

CC(=O)c1ccc2ccccc2c1
not listed: [7] | [14] | [20]
inactive: all other assays above

CC(C)=CC(=O)O
active: [6] 7.06 µM
not listed: [9] | [11] | [15] | [19] | [20]
inactive: all other assays above

Cc1cc(N)n(-c2ccccc2)n1
not listed: [7] | [11] | [17] | [20]
inactive: all other assays above

CCCCOC(=O)C(C)OC(=O)CCC (configuration not stated)
not listed: [14] | [18] | [19] | [20]
inactive: all other assays above

CCCCCC1CCC(=O)O1 (configuration not stated)
not listed: [7] | [13] | [18] | [20]
inactive: all other assays above

CC(=O)C1C(=O)C=C(C)OC1=O (configuration not stated)
not listed: [7] | [14]
inactive: all other assays above

C=C(C)CCCC(C)CCO (configuration not stated)
not listed: [7] | [11] | [20]
inactive: all other assays above

CC(C)N1C(=O)c2ccccc2C1=O
active: [6] 74.7 µM
not listed: [7] | [11] | [17] | [18] | [20]
inactive: all other assays above

CCCO[Si](OCCC)(OCCC)OCCC
active: [1] 100 µM
not listed: [7] | [17] | [20]
inactive: all other assays above

CC/C=C\CCOC(C)OCC (configuration not stated)
not listed: [7] | [18] | [20]
inactive: all other assays above

CCCCCCCCCCCCS
not listed: [11] | [13] | [17] | [19] | [20]
inactive: all other assays above

NC(=O)c1cccnc1
not listed: [7] | [17]
inactive: all other assays above

O=c1cc[nH]cc1
not listed: [7] | [15] | [20]
inactive: all other assays above

CC(=O)CCC=C(C)CCC=C(C)C
not listed: [11] | [14] | [15] | [19] | [20]
inactive: all other assays above

CC1=CC[C@@H](C(C)(C)O)CC1
not listed: [11] | [19] | [20]
inactive: all other assays above
